Measured values from PubChem BioAssay (Tox21).
Results filed as inconclusive are left out. The source made the active and inactive calls. Calls come from the whole dose curve; as a rule, active = well fitted curve in the direction sought with a large enough effect in the repeat runs; inconclusive = weak or mixed curves; inactive = no such curve, though single readings can be large; an effect the other way counts as inactive or inconclusive.

Legend:
[1] = qHTS RealTime-Glo MT Cell Viability Assay in HEK293 cells - 16 hour (AID 1224872); note: top concentration of the series differs between compounds; nearly all actives have a fitted effect of over 50% in size
Summary of the method: (§1)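 Tox21 10K qHTS, HEK293, 600 cells/well, RealTime-Glo reagent co-dispensed with cells; 5 h preincubation, compound by pintool, 37 C, luminescence at 0–40 h.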

[2] = qHTS RealTime-Glo MT Cell Viability Assay in HepG2 cells - 8 hour (AID 1224873); note: nearly all actives have a fitted effect of over 55% in size
Summary of the method: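 HepG2 cells (600/well) mixed with RealTime-Glo MT reagent, settled 5 h at 37 C/5% CO2 before compound addition. Nonlytic NanoLuc luminescence from viable-cell prosubstrate reduction read repeatedly during 40 h treatment at 37 C.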

[3] = qHTS RealTime-Glo MT Cell Viability Assay in HEK293 cells - 40 hour (AID 1224874); settings: RealTime-Glo luminescence; max response: hits give low values; note: nearly all actives have a fitted effect of over 50% in size
Summary of the method: (§2)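 Measured as luminescence from the same continuously cultured HEK293 wells at successive time points (0, 8, 16, 24, 32, 40 h) after compound addition. Reagent present from seeding; dosing at 5 h; incubation 37 C.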

[4] = A CellTox Green Cytotoxicity Assay to monitor cytotoxicity in HEK293 cells - 24 hour (AID 1224875); note: series mostly up to about 77 µM; nearly all actives have a fitted effect of over 45% in size
Summary of the method: (§3)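 Homogeneous no-lysis format: HEK293 cell suspension mixed with CellTox Green reagent, seeded, incubated 5 h at 37 C/5% CO2, then dosed by pintool with compound in DMSO.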

[5] = A CellTox Green Cytotoxicity Assay to monitor cytotoxicity in HepG2 cells - 16 hour (AID 1224876); note: nearly all actives have a fitted effect of over 45% in size
Summary of the method: (§4)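 Fluorescent DNA-binding dye, 600 HepG2 cells/well, 5 h preincubation then compound in DMSO; same plates read at 0–40 h, 37 C.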

[6] = qHTS RealTime-Glo MT Cell Viability Assay in HepG2 cells - 32 hour (AID 1224877); note: nearly all actives have a fitted effect of over 55% in size
Summary of the method: (§5)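 Cells + NanoLuc/prosubstrate dispensed (600 cells/well) → 5 h at 37 C/5% CO2 → compounds in DMSO transferred → 40 h incubation at 37 C, luminescence read at 0, 8, 16, 24, 32, 40 h.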

[7] = A CellTox Green Cytotoxicity Assay to monitor cytotoxicity in HepG2 cells - 24 hour (AID 1224878); note: nearly all actives have a fitted effect of over 45% in size
Summary of the method: as §4

[8] = A CellTox Green Cytotoxicity Assay to monitor cytotoxicity in HepG2 cells - 40 hour (AID 1224879); note: nearly all actives have a fitted effect of over 40% in size
Summary of the method: as §4

[9] = qHTS RealTime-Glo MT Cell Viability Assay in HEK293 cells - 0 hour (AID 1224880); note: top concentration of the series differs between compounds; nearly all actives have a fitted effect of over 45% in size
Summary of the method: as §2

[10] = A CellTox Green Cytotoxicity Assay to monitor cytotoxicity in HEK293 cells - 32 hour (AID 1224881); note: nearly all actives have a fitted effect of over 40% in size
Summary of the method: as §3

[11] = A CellTox Green Cytotoxicity Assay to monitor cytotoxicity in HepG2 cells - 32 hour (AID 1224883); note: nearly all actives have a fitted effect of over 50% in size
Summary of the method: as §4

[12] = A CellTox Green Cytotoxicity Assay to monitor cytotoxicity in HEK293 cells - 8 hour (AID 1224884); note: nearly all actives have a fitted effect of over 35% in size
Summary of the method: as §3

[13] = qHTS RealTime-Glo MT Cell Viability Assay in HepG2 cells - 16 hour (AID 1224885); note: nearly all actives have a fitted effect of over 50% in size
Summary of the method: as §5

[14] = qHTS RealTime-Glo MT Cell Viability Assay in HEK293 cells - 8 hour (AID 1224887)
Summary of the method: as §2

[15] = A CellTox Green Cytotoxicity Assay to monitor cytotoxicity in HEK293 cells - 16 hour (AID 1224888); note: nearly all actives have a fitted effect of over 35% in size
Summary of the method: as §3

[16] = A CellTox Green Cytotoxicity Assay to monitor cytotoxicity in HepG2 cells - 8 hour (AID 1224890); note: nearly all actives have a fitted effect of over 45% in size
Summary of the method: as §4

[17] = A CellTox Green Cytotoxicity Assay to monitor cytotoxicity in HepG2 cells - 0 hour (AID 1224882); note: nearly all actives have a fitted effect of over 35% in size
Summary of the method: as §4

[18] = qHTS RealTime-Glo MT Cell Viability Assay in HEK293 cells - 24 hour (AID 1224886)
Summary of the method: as §1

[19] = qHTS RealTime-Glo MT Cell Viability Assay in HepG2 cells - 0 hour (AID 1224889); note: nearly all actives have a fitted effect of over 50% in size
Summary of the method: as §5

[20] = qHTS assay to identify small molecule antagonists of the estrogen receptor alpha (ER-alpha) signaling pathway using the BG1 cell line in the presence of 0.1 nM 17-beta-estradiol - cell viability counter screen (AID 1259241); note: nearly all actives have a fitted effect of over 40% in size
Summary of the method: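 Estradiol-stimulated (0.1 nM) VM7Luc4E2 cells exposed to compounds 22 hr; viability measured by fluorescence of cleaved CellTiter-Fluor substrate after 30 min.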
% is set by controls: 0 for no effect and ±100 for the full control effect.

CC1N=C(N)OC1c1ccccc1 (centres undefined)
inactive: Potency [1] | outcome [2] | max response [3] -2.35% | Potency [4] | Potency [5] | Potency [6] | Potency [7] | Potency [8] | outcome [9] | Potency [10] | Potency [11] | Potency [12] | Potency [13] | Potency [14] | Potency [15] | Potency [16]

O=S1(=O)OCCO1
inactive: Potency [1] | outcome [2] | max response [3] 4.27% | Potency [4] | Potency [5] | Potency [6] | Potency [8] | outcome [9] | Potency [10] | outcome [17] | Potency [11] | Potency [12] | Potency [13] | Potency [18] | Potency [14] | Potency [15] | outcome [19] | Potency [16]

NCCOS(=O)(=O)O
inactive: Potency [1] | outcome [2] | max response [3] 1.3% | Potency [4] | Potency [5] | Potency [7] | Potency [8] | outcome [9] | Potency [10] | outcome [17] | Potency [11] | Potency [12] | Potency [13] | Potency [14] | Potency [15] | outcome [19] | Potency [16] | outcome [20]

CCN(CCO)CCO
inactive: Potency [1] | outcome [2] | max response [3] 4.13% | Potency [4] | Potency [5] | Potency [7] | Potency [8] | outcome [9] | Potency [10] | outcome [17] | Potency [11] | Potency [12] | Potency [18] | Potency [14] | Potency [15] | outcome [19] | Potency [16] | outcome [20]

CC(Cc1ccccc1)NCCCCl (centres undefined)
inactive: Potency [1] | outcome [2] | max response [3] 5.94% | Potency [4] | Potency [5] | Potency [7] | Potency [8] | outcome [9] | Potency [10] | Potency [11] | Potency [12] | Potency [13] | Potency [15] | Potency [16]

C[C@]12C=CC(=O)C=C1CC[C@@H]1[C@@H]2CC[C@@]2(C)[C@H]1CC[C@]2(C)O
inactive: Potency [1] | outcome [2] | max response [3] -19.7% | Potency [4] | Potency [5] | Potency [7] | outcome [9] | Potency [10] | outcome [17] | Potency [11] | Potency [12] | Potency [13] | Potency [18] | Potency [14] | Potency [15] | outcome [19] | Potency [16] | outcome [20]

CCOC(=O)CC(SP(=S)(OC)OC)C(=O)OCC (centres undefined)
inactive: Potency [1] | outcome [2] | max response [3] 11.4% | Potency [4] | Potency [5] | Potency [7] | Potency [8] | outcome [9] | Potency [10] | outcome [17] | Potency [11] | Potency [12] | Potency [13] | Potency [18] | Potency [14] | Potency [15] | outcome [19] | Potency [16] | outcome [20]

CN(CCO)CCO
inactive: Potency [1] | outcome [2] | max response [3] -0.53% | Potency [4] | Potency [5] | Potency [7] | Potency [8] | outcome [9] | Potency [10] | outcome [17] | Potency [11] | Potency [12] | Potency [18] | Potency [14] | Potency [15] | Potency [16]

Cc1cccc2sc3nncn3c12
inactive: Potency [1] | outcome [2] | max response [3] 22% | Potency [4] | Potency [5] | Potency [6] | Potency [8] | outcome [9] | Potency [10] | Potency [12] | Potency [18] | Potency [15] | Potency [16] | outcome [20]

C[C@H](N)C(=O)c1ccccc1
inactive: Potency [1] | outcome [2] | max response [3] -10.2% | Potency [4] | Potency [5] | Potency [7] | outcome [9] | Potency [10] | outcome [17] | Potency [11] | Potency [12] | Potency [15] | outcome [19] | Potency [16]

NC(=O)CS(=O)C(c1ccccc1)c1ccccc1 (centres undefined)
inactive: Potency [1] | outcome [2] | max response [3] -4.1% | Potency [4] | Potency [5] | Potency [7] | Potency [8] | outcome [9] | Potency [10] | outcome [17] | Potency [11] | Potency [12] | Potency [13] | Potency [18] | Potency [15] | outcome [19] | Potency [16]

CCCCCCCCBr
inactive: Potency [1] | outcome [2] | max response [3] 2.41% | Potency [4] | Potency [5] | Potency [6] | Potency [8] | outcome [9] | Potency [10] | Potency [11] | Potency [12] | Potency [18] | Potency [15] | outcome [19] | Potency [16] | outcome [20]

CCOC(=O)C(SP(=S)(OC)OC)c1ccccc1 (centres undefined)
inactive: Potency [1] | outcome [2] | max response [3] -6.34% | Potency [4] | Potency [5] | Potency [7] | Potency [8] | outcome [9] | Potency [10] | outcome [17] | Potency [11] | Potency [12] | Potency [18] | Potency [14] | Potency [15] | Potency [16] | outcome [20]

CCCN1CCC[C@@H]2Cc3[nH]ncc3C[C@H]21
inactive: Potency [1] | outcome [2] | max response [3] 2.6% | Potency [4] | Potency [5] | Potency [6] | Potency [8] | outcome [9] | Potency [10] | Potency [11] | Potency [12] | Potency [13] | Potency [14] | Potency [15] | outcome [19] | Potency [16]

CNC(=O)Oc1cc(C)c(N(C)C)c(C)c1
inactive: Potency [1] | outcome [2] | max response [3] -10.9% | Potency [4] | Potency [5] | Potency [6] | Potency [8] | outcome [9] | Potency [10] | Potency [11] | Potency [12] | Potency [13] | Potency [18] | Potency [15] | outcome [19] | Potency [16] | outcome [20]

CC(=O)OCC1=C(C(=O)O)N2C(=O)[C@@H](N)[C@H]2SC1
inactive: activity change, negative = cytotoxicity [1] 5.5% [at 15.8 µM] | viability change, negative = cytotoxic [2] 1.05% [at 15.8 µM] | max response [3] 21.8% | activity change [4] 11.8% [at 15.8 µM, hits give high values] | cytotoxicity increase [5] 0.706% [at 15.8 µM] | cytotoxicity [7] 0.21% [at 15.8 µM] | cytotoxicity increase [8] -2.77% [at 15.8 µM] | activity change, negative = cytotoxicity [9] -1.9% [at 15.8 µM] | cytotoxicity increase [10] -3.48% [at 15.8 µM] | cytotoxicity [17] -8.52% [at 15.8 µM] | cytotoxicity increase [11] 0.0293% [at 15.8 µM] | cytotoxicity increase [12] -3.34% [at 15.8 µM] | activity change, negative = cytotoxicity [14] -14.1% [at 15.8 µM] | activity change [15] 2.87% [at 15.8 µM, hits give high values] | activity change, negative = cytotoxicity [19] -5.45% [at 15.8 µM] | cytotoxicity increase [16] 1.96% [at 15.8 µM] | activity change, negative = cytotoxicity [20] 4.49% [at 19 µM]

CC(C)(O)C(Cl)(Cl)Cl
inactive: Potency [1] | outcome [2] | max response [3] 4.01% | Potency [4] | Potency [5] | Potency [7] | Potency [8] | outcome [9] | Potency [10] | outcome [17] | Potency [11] | Potency [12] | Potency [13] | Potency [18] | Potency [14] | Potency [15] | outcome [19] | Potency [16] | outcome [20]
